From PubChem BioAssay AID624260 (Broad Institute, 2012)
Out of some 44,000 compounds screened, about 30 (0.07%) were called active. Inconclusive results (about 1%) are left out. Cut-off read from the data, not from the text of the source: active = inhibition above about 54% (passing the limit was not always enough); inconclusive = no clear call, values can overlap the other calls. The list comes from a sample in which actives are over-represented; it also holds similar structures and randomly drawn compounds.

biological target: Histone-lysine N-methyltransferase NSD2 (Homo sapiens) (UniProt O96028); test: NSD2 histone methyltransferase activity blockers – biochemical, plate reader, single point, primary screen (AID 624260); details: NSD2-SET H3K36me1 DELFIA fluorescence, at 12.5 µM, hits give high values;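 note: inhibitors reduce the monomethyl H3K36 fluorescence signal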
Sequence (O96028 whole entry, looked up): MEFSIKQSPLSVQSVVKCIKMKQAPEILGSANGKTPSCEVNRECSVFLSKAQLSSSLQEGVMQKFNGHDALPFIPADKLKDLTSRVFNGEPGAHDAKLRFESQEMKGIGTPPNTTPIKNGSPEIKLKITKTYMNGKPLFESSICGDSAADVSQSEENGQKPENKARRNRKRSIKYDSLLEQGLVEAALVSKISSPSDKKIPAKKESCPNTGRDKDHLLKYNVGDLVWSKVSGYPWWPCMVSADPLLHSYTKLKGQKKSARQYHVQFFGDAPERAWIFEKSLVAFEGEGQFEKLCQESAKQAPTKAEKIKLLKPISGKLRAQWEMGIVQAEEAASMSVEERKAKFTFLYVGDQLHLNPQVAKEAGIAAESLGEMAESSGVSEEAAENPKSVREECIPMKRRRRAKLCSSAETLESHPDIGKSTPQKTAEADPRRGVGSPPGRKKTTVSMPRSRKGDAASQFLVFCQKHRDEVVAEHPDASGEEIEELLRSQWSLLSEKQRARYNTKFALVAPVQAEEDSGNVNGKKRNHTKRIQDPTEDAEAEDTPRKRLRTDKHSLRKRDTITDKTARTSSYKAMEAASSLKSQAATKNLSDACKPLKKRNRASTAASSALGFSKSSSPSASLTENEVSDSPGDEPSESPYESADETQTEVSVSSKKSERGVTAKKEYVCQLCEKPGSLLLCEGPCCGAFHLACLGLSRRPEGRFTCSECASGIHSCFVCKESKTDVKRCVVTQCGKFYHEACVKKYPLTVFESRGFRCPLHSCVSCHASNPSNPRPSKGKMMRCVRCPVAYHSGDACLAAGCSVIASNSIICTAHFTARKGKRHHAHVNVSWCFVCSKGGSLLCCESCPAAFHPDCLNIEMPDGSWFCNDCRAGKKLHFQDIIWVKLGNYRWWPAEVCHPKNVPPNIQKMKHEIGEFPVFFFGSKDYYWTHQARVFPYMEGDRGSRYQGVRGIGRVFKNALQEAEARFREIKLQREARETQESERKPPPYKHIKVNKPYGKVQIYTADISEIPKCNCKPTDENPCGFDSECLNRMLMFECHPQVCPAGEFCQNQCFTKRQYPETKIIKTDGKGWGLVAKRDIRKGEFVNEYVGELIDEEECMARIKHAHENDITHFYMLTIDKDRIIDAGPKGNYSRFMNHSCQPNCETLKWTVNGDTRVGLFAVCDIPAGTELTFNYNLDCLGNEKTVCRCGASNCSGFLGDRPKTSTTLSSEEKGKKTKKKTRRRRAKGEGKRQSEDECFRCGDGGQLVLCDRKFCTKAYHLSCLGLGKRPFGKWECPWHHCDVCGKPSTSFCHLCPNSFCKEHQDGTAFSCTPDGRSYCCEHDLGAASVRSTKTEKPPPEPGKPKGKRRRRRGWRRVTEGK

inhibition, inactive:
Cc1ccccc1-c1ccc2c(c1)O[C@@H](CN(C)Cc1ccc(C(=O)O)cc1)[C@H](C)CN([C@H](C)CO)S2(=O)=O -1.98%
COCC#Cc1cnc2c(c1)C(=O)N([C@H](C)CO)C[C@H](C)[C@H](CN(C)C(=O)Cc1cccnc1)O2 -0.822%
COc1cccc(-c2cnc3c(c2)C(=O)N([C@@H](C)CO)C[C@@H](C)[C@H](CN(C)C(=O)CN(C)C)O3)c1 8.01%
COc1cccc(CNC(=O)C[C@H]2CC[C@@H](NC(=O)C3CCC3)[C@@H](CO)O2)c1 2.46%
C[C@@H]1CN([C@H](C)CO)C(=O)Cc2cc(NC(=O)Nc3cccc4ccccc34)ccc2O[C@H]1CN(C)C(=O)Nc1ccc2c(c1)OCO2 -7.81%
C[C@@H]1CN([C@@H](C)CO)C(=O)c2cc(C3=CCCC3)cnc2O[C@@H]1CN(C)C(=O)Cc1ccncc1 -7.1%
C[C@@H]1CN([C@H](C)CO)S(=O)(=O)c2ccc(C#CC(C)(C)O)cc2O[C@@H]1CN(C)Cc1ccccc1 -5.05%
O=C(C[C@@H]1C[C@H]2c3cc(NS(=O)(=O)c4ccc(F)cc4)ccc3O[C@H]2[C@H](CO)O1)NCCc1ccccc1 4.07%
O=C(C[C@H]1C[C@@H]2c3cc(NC(=O)CC4CC4)ccc3O[C@@H]2[C@@H](CO)O1)NCc1cc(F)ccc1F 9.35%
C[C@@H]1CN([C@H](C)CO)S(=O)(=O)c2ccc(/C=C/c3ccccc3)cc2O[C@@H]1CN(C)Cc1ccccc1 9.82%
C[C@@H]1CN([C@@H](C)CO)C(=O)c2cccc(N(C)C)c2O[C@@H]1CN(C)S(=O)(=O)c1ccccc1 2.66%
CC(=O)N(C)C[C@H]1Oc2ncc(C#CC3(O)CCCC3)cc2C(=O)N([C@@H](C)CO)C[C@@H]1C 4.16%
COc1cccc(S(=O)(=O)N(C)C[C@H]2Oc3cc(C#CCN(C)C)ccc3S(=O)(=O)N([C@H](C)CO)C[C@H]2C)c1 1.49%
C[C@@H]1CN([C@H](C)CO)C(=O)c2cc(C#Cc3ccncc3)cnc2O[C@H]1CN(C)Cc1ccncc1 6.93%
C[C@@H]1CN([C@H](C)CO)C(=O)c2cc(NC(=O)C3CCCCC3)ccc2O[C@@H](C)CCCCO[C@H]1CN(C)S(C)(=O)=O -14.3%
C/C=C/c1ccc2c(c1)O[C@H](CN(C)C(=O)Nc1ccccc1)[C@H](C)CN([C@@H](C)CO)S2(=O)=O -4.94%
CC(=O)N(C)C[C@@H]1Oc2ncc(-c3ccccc3F)cc2C(=O)N([C@H](C)CO)C[C@@H]1C -4.17%
C[C@@H]1CCCCO[C@H](CN(C)C(=O)Cc2ccccc2)[C@H](C)CN([C@@H](C)CO)C(=O)c2cc(NS(=O)(=O)c3ccc(F)cc3)ccc2O1 6.79%
